This passage reports composite z-score, composite Z-score and z-score results from PubChem BioAssay.

Active and inactive are the calls of the source.

In one experiment the target is Albumin (Bos taurus) (UniProt P02769). Nature of the experiment: compounds binding labelled BSA control protein – biochemical, small-molecule microarray, Alexa647 label, 635/667 nm fluorescence, artefact control for SMM control protein annotation, profiling panel (AID 1118).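 Further: score merges 667 nm emission intensity and signal-to-noise per printed compound spot.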 The conditions noted are these: BSA-A647 binding, fluorescence 635 nm, higher = more signal.
The nature of experiment [1]: probe aXIP binding to arrayed compounds – biochemical, NeuroSMM set, 635/667 nm fluorescence, primary screen (AID 1119).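 Further: probe is the protein aXip251-270 applied at 1 µg/mL to compound-printed slides; binding of probe to printed compounds measured as 667 nm fluorescence plus signal to noise.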 The note with it: small-molecule microarray, higher = more signal, called active from +8 up or from −8 down.
Experiment [2] can be described thus: probe aNOTCH3 binding on compound microarray – biochemical, small-molecule microarray, 635/667 nm fluorescence, primary screen (AID 1120).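 Further: probe is a biotin-tagged antibody raised against NOTCH3 rather than NOTCH3 protein; score merges spot fluorescence near 667 nm with spot signal to noise.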 The conditions noted are these: higher = more signal.
Experiment [3] is described as follows: probe aNOTCH2 binding on compound microarray – biochemical, small-molecule microarray, 635/667 nm fluorescence, primary screen (AID 1121).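 Further: score merges feature fluorescence read at 667 nm with its signal to noise.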 The conditions noted are these: higher = more signal.
Experiment [4] has as its target Carbonic anhydrase 2 (Homo sapiens) (UniProt P00918). Nature of the experiment: compounds binding carbonic anhydrase 2 – biochemical, small-molecule microarray, Alexa647-labelled CAII, profiling panel (AID 1122). The conditions noted are these: CAII-A647 binding fluorescence, higher = more signal.
Experiment [5] can be described thus: COS7 lysate on small-molecule microarray, probe aHis, 635 nm (AID 1123).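 Further: z-score combines 667nm fluorescence intensity with signal-to-noise per printed compound spot.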 The conditions noted are these: COS7 cell lysate, fluorescence, higher = more signal.
Experiment [6] can be described thus: probe aLAP1 signal on lysate-treated microarray – cell lysate, small-molecule microarray, COS7 lysate, primary screen (AID 1124).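 Further: lysate comes from COS7 cells expressing LAP1 and is applied at 0.3 µg/mL; score merges spot fluorescence near 667 nm with signal-to-noise over triplicate slides.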 The conditions noted are these: probe aLAP1, fluorescence, higher = more signal.
Another experiment relates to Sam68 (KHDRBS1). Nature of the experiment: compounds binding KHDRBS1 protein – biochemical, small-molecule microarray, 635 nm fluorescence, primary screen (AID 1125).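 Further: score merges 667 nm channel intensity with signal to noise over triplicate slides.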 The note with it: higher = more signal.
Experiment [7] deals with Chordin-like protein 2 (CHRDL2). Nature of the experiment: compounds binding chordin-like 2 – biochemical, small-molecule microarray, 635 nm fluorescence, primary screen (AID 1126).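 Further: printed compound slides probed with Chrdl2 protein at 4 µg/mL for 1 h at 4 C; score merges 667 nm emission intensity with signal to noise over three replicate slides.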 The note with it: fluorescence 635 nm, higher = more signal.
Experiment [8] addresses Concanavalin-A (Canavalia ensiformis) (UniProt P02866). Kind of experiment: compounds binding concanavalin A lectin – biochemical, small-molecule microarray, Alexa647 label, 635 nm, artefact control for SMM control protein annotation, primary screen (AID 1127).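 Further: z combines 667 nm emission intensity with signal-to-noise across three replicate slides.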 The note with it: ConA-A647 binding fluorescence, higher = more signal.
Experiment [9] in a line: compounds binding Alexa647 anti-His antibody – biochemical, small-molecule microarray, 635 nm fluorescence, artefact control for SMM control protein annotation, primary screen (AID 1128).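 Further: score merges feature fluorescence with signal-to-noise for each printed compound spot.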 The conditions noted are these: higher = more signal.
Experiment [10] concerns Human papillomavirus type 1a E7 protein (residues 1-88). Kind of experiment: HPV1a E7 small-molecule binders, primary screen, biochemical, small-molecule microarray, residues 1-88, 635 nm (AID 1129). The conditions noted are these: small-molecule microarray binding, fluorescence 635 nm; higher = more signal.
Experiment [11] deals with Focal adhesion kinase 1 (Homo sapiens) (UniProt Q05397). Nature of the experiment: PTK2 protein binding on printed compound slides – biochemical, small-molecule microarray, 635/667 nm fluorescence, BSA, DTT, primary screen (AID 1130).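 Further: composite of spot emission at 667 nm and signal to noise over triplicate slides.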 The note with it: 635 nm fluorescence, higher = more signal.
Experiment [12] has as its system Fibrinogen (Alexa647-labelled). Nature of the experiment: Alexa647-fibrinogen binding to printed small molecules – biochemical, small-molecule microarray, 635/667 nm fluorescence, artefact control for SMM control-protein annotation, profiling panel (AID 1131).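 Further: z-score merges 667 nm fluorescence with per-spot signal-to-noise over triplicate slides.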 The note with it: fibrinogen-A647 binding fluorescence, higher = more signal.
Experiment [13] concerns the target Follistatin (Homo sapiens) (UniProt P19883). Kind of experiment: FST protein binding to printed compounds – biochemical, small-molecule microarray, 635/667 nm fluorescence, primary screen (AID 1132). The conditions noted are these: 635 nm fluorescence, higher = more signal.
The target in experiment [14] is Fibroblast growth factor 2 (Homo sapiens) (UniProt P09038). Nature of the experiment: basic fibroblast growth factor binding to printed compounds – biochemical, small-molecule microarray, 635/667 nm fluorescence, primary screen (AID 1133). The note with it: FGF2, fluorescence 635/667, higher = more signal.
A short description of experiment [15]: JC-1 mitochondrial potential readout, lung cancer cells – cell-based, A549, JC-1 fluorescence, basal, 24 h, 100 nL, profiling panel (AID 1138).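 Further: A549 lung adenocarcinoma cells under basal conditions with no added stimulus; test concentration not given here.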 The conditions noted are these: higher = more signal.
A further experiment has as its system Lefty1. Nature of the experiment: Lefty1 protein binding to printed compounds – biochemical, small-molecule microarray, 635/667 nm fluorescence, primary screen (AID 1139). The conditions noted are these: fluorescence 635/667, higher = more signal.
In experiment [16] the test system is wheat germ agglutinin (Triticum aestivum), Alexa647-labelled. Nature of the experiment: Alexa647-WGA lectin binding to printed small molecules – biochemical, small-molecule microarray, 635/667 nm fluorescence, artefact control for SMM control-protein annotation, profiling panel (AID 1140).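 Further: score merges 667 nm feature emission with signal to noise over triplicate slides.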 The conditions noted are these: WGA-A647 binding, 635 nm fluorescence, higher = more signal.

Experiment [17] deals with Luciferin 4-monooxygenase (Photinus pyralis) (UniProt P08659). Nature of the experiment: inhibition of purified Photinus pyralis luciferase – biochemical, luminescence, purified enzyme, 2006 set, primary screen (AID 1141).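 Further: cell-free assay with purified firefly luciferase at 100 ng per well in PBS; test concentration not given here.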 The note with it: purified firefly luciferase, SteadyGlo luminescence, 30 min; higher = more signal, called active from +8 up or from −8 down.
Sequence of Luciferin 4-monooxygenase (Photinus pyralis) (P08659 whole entry, looked up): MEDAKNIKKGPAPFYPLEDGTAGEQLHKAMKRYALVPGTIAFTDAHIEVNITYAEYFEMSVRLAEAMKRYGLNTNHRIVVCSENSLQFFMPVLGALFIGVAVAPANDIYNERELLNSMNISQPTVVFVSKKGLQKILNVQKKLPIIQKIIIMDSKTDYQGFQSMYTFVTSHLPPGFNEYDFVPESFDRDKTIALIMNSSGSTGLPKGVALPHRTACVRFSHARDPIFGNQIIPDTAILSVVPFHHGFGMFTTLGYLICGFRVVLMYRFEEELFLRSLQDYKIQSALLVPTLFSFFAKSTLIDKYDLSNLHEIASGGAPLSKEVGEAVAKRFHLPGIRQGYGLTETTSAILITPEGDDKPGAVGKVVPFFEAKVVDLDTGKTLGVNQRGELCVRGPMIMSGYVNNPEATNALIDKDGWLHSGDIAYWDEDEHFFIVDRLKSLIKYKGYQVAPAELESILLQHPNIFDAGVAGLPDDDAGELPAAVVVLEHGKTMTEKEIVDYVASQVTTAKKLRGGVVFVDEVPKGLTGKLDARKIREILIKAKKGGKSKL

Sequence of Fibroblast growth factor 2 (Homo sapiens) (P09038 whole entry, looked up): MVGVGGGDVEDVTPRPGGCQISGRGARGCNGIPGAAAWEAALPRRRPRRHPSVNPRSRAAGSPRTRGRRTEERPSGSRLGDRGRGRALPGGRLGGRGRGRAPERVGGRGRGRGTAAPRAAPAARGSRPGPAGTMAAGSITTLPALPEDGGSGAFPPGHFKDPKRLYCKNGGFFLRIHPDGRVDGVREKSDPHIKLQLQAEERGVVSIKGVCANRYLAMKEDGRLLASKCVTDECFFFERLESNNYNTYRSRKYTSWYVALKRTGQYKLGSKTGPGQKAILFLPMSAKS
Sequence of Concanavalin-A (Canavalia ensiformis) (P02866 whole entry, looked up): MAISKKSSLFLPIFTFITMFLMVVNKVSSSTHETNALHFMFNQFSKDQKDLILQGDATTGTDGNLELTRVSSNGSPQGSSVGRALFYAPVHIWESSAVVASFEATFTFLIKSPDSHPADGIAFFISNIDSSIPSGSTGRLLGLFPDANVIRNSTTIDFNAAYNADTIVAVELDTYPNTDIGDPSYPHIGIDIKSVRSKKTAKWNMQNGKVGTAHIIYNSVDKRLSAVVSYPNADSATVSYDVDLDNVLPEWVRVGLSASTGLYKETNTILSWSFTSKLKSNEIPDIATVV
Sequence of Follistatin (Homo sapiens) (P19883 whole entry, looked up): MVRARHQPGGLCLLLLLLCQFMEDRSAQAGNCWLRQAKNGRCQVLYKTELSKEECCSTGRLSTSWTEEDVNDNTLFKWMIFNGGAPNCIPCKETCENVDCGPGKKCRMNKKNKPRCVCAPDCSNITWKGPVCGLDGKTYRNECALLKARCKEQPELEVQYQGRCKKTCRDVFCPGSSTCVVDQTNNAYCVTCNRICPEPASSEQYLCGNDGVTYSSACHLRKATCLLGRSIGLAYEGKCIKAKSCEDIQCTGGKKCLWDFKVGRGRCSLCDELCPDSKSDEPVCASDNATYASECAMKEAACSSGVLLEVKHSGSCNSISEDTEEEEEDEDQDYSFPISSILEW
Sequence of Albumin (Bos taurus) (P02769 whole entry, looked up): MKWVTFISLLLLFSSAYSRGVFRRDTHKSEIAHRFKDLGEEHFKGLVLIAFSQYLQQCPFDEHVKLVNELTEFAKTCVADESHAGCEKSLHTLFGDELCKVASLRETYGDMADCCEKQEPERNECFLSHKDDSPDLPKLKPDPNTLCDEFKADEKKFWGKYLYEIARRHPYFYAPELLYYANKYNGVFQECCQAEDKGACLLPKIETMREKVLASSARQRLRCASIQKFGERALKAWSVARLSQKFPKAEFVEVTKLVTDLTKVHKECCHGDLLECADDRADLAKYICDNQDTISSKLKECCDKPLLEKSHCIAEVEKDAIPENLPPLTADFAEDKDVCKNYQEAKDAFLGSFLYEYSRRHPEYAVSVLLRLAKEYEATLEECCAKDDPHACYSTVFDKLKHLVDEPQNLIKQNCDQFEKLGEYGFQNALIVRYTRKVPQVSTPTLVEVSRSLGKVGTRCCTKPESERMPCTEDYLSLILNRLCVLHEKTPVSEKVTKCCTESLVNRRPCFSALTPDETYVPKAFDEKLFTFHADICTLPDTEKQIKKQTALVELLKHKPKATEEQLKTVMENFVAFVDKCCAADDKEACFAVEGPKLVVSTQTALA
Sequence of Focal adhesion kinase 1 (Homo sapiens) (Q05397 whole entry, looked up): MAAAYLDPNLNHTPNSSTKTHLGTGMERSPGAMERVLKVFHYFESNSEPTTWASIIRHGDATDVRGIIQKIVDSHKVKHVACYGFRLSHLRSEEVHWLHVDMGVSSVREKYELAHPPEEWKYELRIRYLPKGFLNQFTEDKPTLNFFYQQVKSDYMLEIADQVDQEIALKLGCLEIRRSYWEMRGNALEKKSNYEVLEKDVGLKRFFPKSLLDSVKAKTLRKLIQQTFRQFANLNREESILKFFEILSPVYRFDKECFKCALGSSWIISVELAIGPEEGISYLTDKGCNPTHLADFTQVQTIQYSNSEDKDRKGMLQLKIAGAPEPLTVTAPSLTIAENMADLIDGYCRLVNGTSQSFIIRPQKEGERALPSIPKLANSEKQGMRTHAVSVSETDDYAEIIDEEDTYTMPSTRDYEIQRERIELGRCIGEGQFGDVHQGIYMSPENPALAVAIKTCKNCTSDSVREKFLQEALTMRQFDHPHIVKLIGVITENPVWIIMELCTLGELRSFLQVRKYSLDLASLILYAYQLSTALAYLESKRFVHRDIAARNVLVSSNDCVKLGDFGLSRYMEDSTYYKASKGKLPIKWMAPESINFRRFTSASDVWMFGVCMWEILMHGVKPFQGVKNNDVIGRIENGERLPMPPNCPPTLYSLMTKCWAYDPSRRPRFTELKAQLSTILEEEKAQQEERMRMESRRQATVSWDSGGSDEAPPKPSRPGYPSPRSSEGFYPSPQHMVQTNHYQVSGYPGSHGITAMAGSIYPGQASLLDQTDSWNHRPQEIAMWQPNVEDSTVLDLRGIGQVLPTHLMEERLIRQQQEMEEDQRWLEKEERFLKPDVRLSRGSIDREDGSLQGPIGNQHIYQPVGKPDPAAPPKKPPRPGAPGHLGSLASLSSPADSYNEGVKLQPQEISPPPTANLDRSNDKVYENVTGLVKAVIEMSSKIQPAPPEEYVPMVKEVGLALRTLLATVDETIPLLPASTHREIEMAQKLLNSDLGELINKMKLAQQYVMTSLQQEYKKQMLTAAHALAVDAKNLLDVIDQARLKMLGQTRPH

`C=C[C@H](OC)[C@@H](OC(=O)Nc1ccc(OC)cc1)c1ccc(OC)c(O)c1`: the composite z-score with Albumin (Bos taurus) was -2.02; in [2] it was -0.374; in [3], -0.181; in experiment [4], 0.633; in experiment [5], -0.844; in [6] it was 0.0191. Also, the composite z-score in the experiment with Sam68 (KHDRBS1) is -0.667; in experiment [7], -2.31; in [8] it was -2.17; in experiment [9] it was -1.22; in [10], -1.3; in experiment [11], 0.7. Also, the composite z-score in experiment [12] is -2.93; in [13], -0.823; in [14] it was -1.23; with Lefty1, -1.75; in [16], -2.18. Further, the composite Z-score in experiment [1] is -0.403 (inactive). Further, the z-score is 1.19 in [15] and -1.67 (inactive) in [17].

For the compound `COC(=O)[C@@]1(CCC(=O)OC(C)(C)C)COC(c2ccc(OCCCO)cc2)=N1`, the composite z-score in the experiment with Albumin (Bos taurus) was -1.01; in [2], -0.239; in [3] it was -0.147; in [4], 0.558; in experiment [5], 0.214; in [6], 0.993. Besides, the composite z-score in the experiment on Sam68 (KHDRBS1) was -0.724; in [7] it was -2.22; in [8] it was -1.8; in [9], -1.22; in experiment [10], -1.66; in experiment [11], -0.15. Also, the composite z-score in experiment [12] was -2.51; in [13], -2.21; in experiment [14], -1.64; in the experiment with Lefty1, -2.55; in [16], -1.57. The composite Z-score in experiment [1] was -0.378 (inactive). The z-score was -0.122 in [15] and -1.4 (inactive) in experiment [17].

Turning to `O=C(N1CCCCC1)[C@@]1(Cc2ccccc2)N=C(c2ccc(OCCCO)cc2)O[C@H]1c1ccccc1`, the composite z-score with Albumin (Bos taurus) worked out at 0.955; in [2], 0.214; in experiment [3], 0.308; in [4], 0.797; in experiment [5] it was 3; in experiment [6], 0.849. Also, the composite z-score with Sam68 (KHDRBS1) was 1.23; in experiment [7], -1.34; in [8], 1.11; in experiment [9], 2.02; in experiment [10] it was 1.07; in experiment [11] it was 1.42. For the same compound, the composite z-score in experiment [12] is 0.124; in [13], 0.622; in experiment [14], -0.12; with Lefty1 it was -0.341; in experiment [16], 1.07. In experiment [1], the composite Z-score is 0.0926 (inactive). Also, the z-score in [15] is -0.741; in experiment [17], -1.52 (inactive).

For the compound `Cc1ccc(N2C(=O)c3ccccc3[C@](C)(C(=O)NC3CC3)[C@@H]2c2ccc(CO)cc2)nc1`, the composite z-score was -0.0191 with Albumin (Bos taurus); -0.132 in [2]; -0.0698 in experiment [3]; 0.78 in experiment [4]; 0.529 in [5]; 1.18 in experiment [6]. Moreover, the composite z-score in the experiment with Sam68 (KHDRBS1) was -0.501; in experiment [7] it was 0.407; in experiment [8] it was -0.816; in [9], -0.373; in experiment [10], -0.644; in experiment [11], -0.0892. Further, the composite z-score in experiment [12] was -0.777; in experiment [13], 1.22; in experiment [14] it was 0.373; in the experiment with Lefty1, -0.105; in experiment [16], 0.618. For the same compound, the composite Z-score in experiment [1] is 0.186 (inactive). In addition, the z-score in [15] was 1.13; in [17] it was -1.5 (inactive).

In the case of `[N-]=[N+]=NCc1ccccc1C[C@@]1(C(=O)O)N=C(c2ccc(OCCCO)cc2)O[C@@H]1c1ccccc1`, the composite z-score with Albumin (Bos taurus) is 0.433; in experiment [2], -0.133; in [3] it was 0.0278; in experiment [4] it was 0.658; in experiment [5], 1.53; in experiment [6], 1.48. The composite z-score with Sam68 (KHDRBS1) is 0.782; in [7] it was -1.24; in [8] it was 0.933; in [9] it was 0.822; in experiment [10], 0.998; in experiment [11] it was 0.829. For the same compound, the composite z-score is 0.808 in experiment [12]; 0.322 in experiment [13]; -0.41 in experiment [14]; -0.771 in the experiment with Lefty1; 1.1 in experiment [16]. In addition, the composite Z-score in experiment [1] was 0.114 (inactive). The z-score in experiment [15] was 1.34; in experiment [17], -1.05 (inactive).

As to `C=CCC(OC(C)=O)[C@@H]1[C@@H](N(Cc2cc3ccccc3o2)C(=O)c2ccc(-c3ccccc3)cc2)c2cc(OCCCO)ccc2N1C(=O)c1ccc(-c2ccccc2)cc1` (stereo not given in full), the composite z-score with Albumin (Bos taurus) is 0.327; in experiment [2], 0.061; in [3] it was -0.148; in experiment [4], 0.301; in experiment [5], 0.568; in experiment [6], 0.0482. In addition, the composite z-score with Sam68 (KHDRBS1) is -0.19; in [7], -0.333; in [8], -0.395; in experiment [9], -0.853; in [10], -0.43; in experiment [11], 0.25. In addition, the composite z-score in experiment [12] was -0.796; in [13], 0.227; in experiment [14], -0.109; in the experiment with Lefty1, -0.147; in [16] it was -0.316. Besides, the composite Z-score in experiment [1] was -0.474 (inactive). The z-score in experiment [15] was 2.56; in [17], -1.02 (inactive).
